# Reference: PubChem BioAssay AID651602 (The Scripps Research Institute Molecular Screening Center, 2012)
# The campaign covered roughly 360,000 compounds. About 950 (0.26%) were called active. No stated cut-off is given here; in the data, active means inhibition above about 11%; inactive means the rest. The full list was thinned out, with actives kept by preference.
# Test: reduced absorbance of E. coli cultures with phage – HTS, RecBCD inhibitor project, primary screen (AID 651602)
# Conditions: growth absorbance, at 11.9 µM, active compounds read high
row,SMILES,inhibition
1,O=C(N[C@H](C(=O)N1CCC[C@H]1C(=O)NCCc1ccccc1Cl)c1ccccc1)c1ccccc1,0.16% (inactive)
2,O=C(Cn1cc(C(=O)c2cccs2)c2ccccc21)NCc1cccs1,3.17% (inactive)
3,Oc1cccc(/C=N/Nc2ccc(Cl)nn2)c1O,13.1% (active)
4,Nc1nc2c(ncn2[C@@H]2O[C@H](C(=O)N[C@H](Cc3ccccc3)C(=O)NCC3CCCCC3)[C@@H](O)[C@H]2O)c(=O)[nH]1,0.31% (inactive)
5,CC1CCN(C(=O)Cn2cc(C(=O)c3ccco3)c3ccccc32)CC1,2.64% (inactive)
6,C=CC1=C(C(=O)O)N2C(=O)[C@@H](NC(=O)/C(=N/OCC(=O)O)c3csc(N)n3)[C@H]2SC1,102% (active)
7,CN(C)[C@@H]1C(=O)C(C(N)=O)=C(O)[C@@]2(O)C(=O)C3=C(O)c4c(O)ccc(Cl)c4[C@@H](O)[C@H]3C[C@@H]12,102% (active)
8,C#CCN([C@@H](C)C(=O)OCC)S(=O)(=O)c1ccc(Br)cc1F,1.36% (inactive)
9,COCCCNC(=O)C[C@H]1C[C@@]2(C(=O)OC)C(=C[C@H](C(C)(C)C)O[C@@H]2C)N(Cc2ccc3c(c2)OCO3)C1=O,0.08% (inactive)
10,CC1(C(=O)NS(=O)(=O)c2ccccc2)CCN1C(=O)C/C=C/c1ccccc1 (configuration not stated),13.4% (active)
11,Cc1cc2c(nc1C)CCCN2C,1.32% (inactive)
12,CCOc1ccccc1C(=O)N1CCC[C@@H]1C(=O)N1CCC[C@H]1C(=O)NCc1ccccc1,2.4% (inactive)
13,Cc1cc(Br)cn2c(Cc3ccccc3C(F)(F)F)c(-c3ccc(C#N)cc3)nc12,4.55% (inactive)
14,COC(=O)[C@]12C[C@H](CC(=O)NCc3cccc(C(F)(F)F)c3)C(=O)N(Cc3ccc4c(c3)OCO4)C1=C[C@H](COCc1ccccc1)O[C@@H]2C,2.25% (inactive)
15,CC(=O)N1C[C@@H](CO)[C@@H](N(C)C(=O)C(C)(C)C)C[C@H]1c1ccccc1Br,2.5% (inactive)
16,CCCCC(=O)NC(c1ccc(OC)c(OC)c1)c1ccc2cccnc2c1O (configuration not stated),21.1% (active)
17,COc1cccc(NC(=O)N(C)C[C@@H]2OCc3cn(nn3)CCCC(=O)N([C@@H](C)CO)C[C@H]2C)c1,1.68% (inactive)
18,Cc1cccc(-c2cnc(C(O)c3ccc4ccccc4c3)[nH]2)c1 (configuration not stated),2.34% (inactive)
19,O=C(Nc1cc(-c2ccccc2)nn1-c1ccccc1F)c1ccc([N+](=O)[O-])cc1,3.65% (inactive)
20,CC[C@H](C)[C@H]1CNC(=O)C(=O)N1CC1CCN(CCc2ccc(OC)c(OC)c2)CC1,1.03% (inactive)
21,CN1CCCCC(NC(=O)C(C)(C)C)C1=O (configuration not stated),2.65% (inactive)
22,O=C(NS(=O)(=O)c1cccs1)[C@H]1O[C@@H](n2ccc(=O)[nH]c2=O)[C@H](O)[C@@H]1O,3.33% (inactive)
23,Cc1cc(N2CCN(C(=O)OC(C)(C)C)C[C@H]2C)ccc1N1CCN(Cc2ccccc2)[C@H](C)C1,7.28% (inactive)
24,COc1ccccc1Cc1c(-c2ccc(F)cc2)nc2ccc(C)cn12,2.63% (inactive)
25,NC(=O)c1ncn([C@@H]2O[C@H](C(=O)O)[C@@H](O)[C@H]2O)n1,0.63% (inactive)
26,O=C(NCc1ccccc1)[C@@H]1CCCN1C(=O)[C@@H](NS(=O)(=O)c1ccc(F)cc1F)C1CCCCC1,3.12% (inactive)

row,SMILES,inhibition
1,CN(O)C(=S)c1ccccc1,28.3% (active)
2,Cc1nc(NC(=O)C(C)(C)C)sc1[N+](=O)[O-],0.38% (inactive)
3,COC(=O)c1cc2c(c3c4cc(F)ccc4n(S(=O)(=O)c4ccccc4)c13)C(=O)N(Cc1ccccc1OC)C2,0.23% (inactive)
4,CC1CCN(C(=O)c2ncn3c2C(=O)N[C@@H](C)C3)CC1,0.88% (inactive)
5,NC(=O)NCCCC(=O)O,3.55% (inactive)
6,COCCNC(=S)N(CCc1c(C)[nH]c2ccc(C)cc12)Cc1cccnc1,2.3% (inactive)
7,COc1cccc(CNC(=O)c2nnn(CC(=O)Nc3cc(Cl)ccc3C)c2N)c1,-1.55% (inactive)
8,CCN1CCN(C(=O)N[C@@H](C(=O)N[C@@H]2C(=O)N3C(C(=O)O)=C(CSc4nnnn4C)CS[C@H]23)c2ccc(O)cc2)C(=O)C1=O,103% (active)
9,C=CCn1c(SCC(=O)Nc2ccc(NC(C)=O)cc2)nc2sc(C)c(C)c2c1=O,5% (inactive)
10,COc1ccccc1CCn1cnc(-c2ccccc2)c1C(C)C,1.47% (inactive)
11,CCOc1ccc(Cn2nnc(C(=O)Nc3ccc(OC)cc3OC)c2N)cc1,10.9% (active)
12,CC[C@H]1OC(=O)[C@H](C)[C@@H](O[C@H]2C[C@@](C)(OC)[C@@H](O)[C@H](C)O2)[C@H](C)[C@@H](O[C@@H]2O[C@H](C)C[C@H](N(C)C)[C@H]2O)[C@](C)(O)C[C@@H](C)[C@@H]2N[C@@H](COCCOC)O[C@H]([C@H]2C)[C@]1(C)O,39.4% (active)
13,NC1=NC(=O)C(Cc2cccc(Cl)c2)S1 (configuration not stated),2.84% (inactive)
14,COc1cccc(-c2cnc(C(O)c3ccccc3OC)[nH]2)c1 (configuration not stated),-1.64% (inactive)
15,O=C(NNS(=O)(=O)Cc1ccccc1)c1ccc([N+](=O)[O-])cc1,4.99% (inactive)
16,CN(NS(=O)(=O)c1cccs1)c1ncc(C(F)(F)F)cc1Cl,1.24% (inactive)
17,CCN1CCN(c2nc(Nc3cc(OC)ccc3OC)nc(Nc3cc(OC)ccc3OC)n2)CC1,99.1% (active)
18,COCCNC(=S)N(C)[C@H]1C[C@H]2c3[nH]c4ccccc4c3CCN2C[C@H]1[C@H](C)O,0.63% (inactive)
19,CCNC(=S)N(CCc1c(C)[nH]c2ccc(C)cc12)Cc1ccco1,13.2% (active)
20,O=S1(=O)c2c(cccc2N2CCCCC2)O[C@H](COCc2ccccc2)CN1C1CC1,1.52% (inactive)
21,COC(=O)Cc1nnn2c1[C@H](C)[C@H](c1ccccc1Br)OCC2,-1.01% (inactive)
22,COCc1cc(N2CCN(C(=O)OC(C)(C)C)C[C@@H]2C)ccc1N1CCN(Cc2ccccc2)[C@H](C)C1,-2.53% (inactive)
23,CCCOc1ccc(Cl)cc1Nc1nc(NCCO)nc(N2CCCC2)n1,0.63% (inactive)
24,CN(C)Cc1c(C(=O)N/N=C/c2ccccc2OCc2ccc(F)cc2)nnn1-c1nonc1N,-5.79% (inactive)
25,CC(=O)C1=C(C)N(Cc2ccccc2)C(=S)NC1c1cccc(Br)c1 (configuration not stated),2.19% (inactive)
26,CCn1c(=O)cc(SCC(=O)NCc2ccc3c(c2)OCO3)c2ccccc21,1.95% (inactive)
